Measurements as given in ChEMBL document CHEMBL2218924, “A broad activity screen in support of a chemogenomic map for kinase signalling research and drug discovery” (Biochem J, 2013).

These compounds were tested against Protein kinase C eta type (Homo sapiens) (UniProt P24723). Details: at 1 µM; call rule not given here.
Chain of Protein kinase C eta type (Homo sapiens) (P24723 whole entry): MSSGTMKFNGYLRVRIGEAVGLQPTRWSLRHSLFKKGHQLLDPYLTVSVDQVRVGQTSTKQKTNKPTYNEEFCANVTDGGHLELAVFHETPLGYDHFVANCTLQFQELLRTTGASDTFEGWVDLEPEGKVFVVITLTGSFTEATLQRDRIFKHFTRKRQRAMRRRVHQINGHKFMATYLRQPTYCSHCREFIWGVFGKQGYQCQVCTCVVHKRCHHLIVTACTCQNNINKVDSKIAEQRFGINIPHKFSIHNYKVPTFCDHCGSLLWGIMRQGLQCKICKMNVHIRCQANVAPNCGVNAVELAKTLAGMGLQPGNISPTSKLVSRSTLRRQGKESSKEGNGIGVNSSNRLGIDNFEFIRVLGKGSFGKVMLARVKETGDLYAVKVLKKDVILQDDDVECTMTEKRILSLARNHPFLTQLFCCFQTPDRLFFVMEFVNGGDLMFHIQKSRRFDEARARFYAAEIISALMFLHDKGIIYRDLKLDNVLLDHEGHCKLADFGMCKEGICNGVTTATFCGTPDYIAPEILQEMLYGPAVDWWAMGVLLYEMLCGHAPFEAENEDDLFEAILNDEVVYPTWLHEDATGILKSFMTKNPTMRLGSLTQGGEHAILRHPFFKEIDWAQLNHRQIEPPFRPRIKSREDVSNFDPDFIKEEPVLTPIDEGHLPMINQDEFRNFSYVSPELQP

**Q.** Which residual activity does the source give for `N#Cc1c(NC(=O)c2cccc3ccccc23)sc2c1CCCC2` here?
**A.** The residual activity was 91%.

**Q.** With `Nc1nccc(-c2c(-c3ccc(F)cc3)ncn2C2CCNCC2)n1` as the compound, how does the residual activity read?
**A.** Its residual activity is 114%.

**Q.** How did the residual activity turn out when `CN([C@@H](Cc1ccc(OS(=O)(=O)c2cccc3cnccc23)cc1)C(=O)N1CCN(c2ccccc2)CC1)S(=O)(=O)c1cccc2cnccc12` was run?
**A.** The residual activity was 116%.

**Q.** For `NC(=O)c1ccc(-c2nc(-c3ccc4c(c3)OCCO4)c(-c3ccccn3)[nH]2)cc1`, which residual activity is on record?
**A.** Its residual activity is 94%.

Each compound was assayed against Protein kinase C eta type (Homo sapiens) (UniProt P24723). Details: at 10 µM.

**Q.** With `O=c1cc(N2CCOCC2)oc2c(-c3ccccc3)cccc12` as the compound, how does the residual activity read?
**A.** Its residual activity is 66%.

**Q.** How did the residual activity turn out when `O=C(c1cc2cc(O)ccc2[nH]1)c1cc2cc(O)ccc2[nH]1` was run?
**A.** Its residual activity is 77%.

**Q.** Which residual activity does the source give for `O=C1Nc2ccccc2/C1=C\c1c(Cl)[nH]c2ccccc12` here?
**A.** The residual activity was 80%.

**Q.** `CC(C)N(CCC(=O)c1ccc2ccccc2c1)Cc1ccccc1` was tested. Which residual activity did it give?
**A.** Its residual activity is 76%.

**Q.** Which residual activity does the source give for `N#Cc1c(NC(=O)c2cccc3ccccc23)sc2c1CCCC2` here?
**A.** Its residual activity is 92%.

**Q.** With `Nc1nc(Nc2ccc(S(N)(=O)=O)cc2)nn1C(=O)c1c(F)cccc1F` as the compound, how does the residual activity read?
**A.** Its residual activity is 64%.

**Q.** How did the residual activity turn out when `NC(=O)c1cccc(-c2cc(Nc3ccc(OC(F)(F)F)cc3)ncn2)c1` was run?
**A.** The residual activity was 91%.

**Q.** With `N#C/C(=C\c1ccc(O)c(O)c1)C(=O)NCc1ccccc1` as the compound, how does the residual activity read?
**A.** The residual activity was 82%.

**Q.** Which residual activity does the source give for `O=C1NC(=O)C(c2cn(CCCO)c3ncccc23)=C1c1cnccn1` here?
**A.** Its residual activity is 87%.

**Q.** With `COc1ccc(-c2cnc3c(-c4ccsc4)cnn3c2)cc1` as the compound, how does the residual activity read?
**A.** Its residual activity is 76%.

**Q.** Which residual activity does the source give for `Nc1nccc(-c2c(-c3ccc(F)cc3)ncn2C2CCNCC2)n1` here?
**A.** The residual activity was 70%.

**Q.** How did the residual activity turn out when `O=C(NC(NC(=S)Nc1ccc(F)c([N+](=O)[O-])c1)C(Cl)(Cl)Cl)C(c1ccccc1)c1ccccc1` (centres undefined) was run?
**A.** The residual activity was 90%.

**Q.** Which residual activity does the source give for `CN([C@@H](Cc1ccc(OS(=O)(=O)c2cccc3cnccc23)cc1)C(=O)N1CCN(c2ccccc2)CC1)S(=O)(=O)c1cccc2cnccc12` here?
**A.** Its residual activity is 100%.

**Q.** How did the residual activity turn out when `NC(=O)c1ccc(-c2nc(-c3ccc4c(c3)OCCO4)c(-c3ccccn3)[nH]2)cc1` was run?
**A.** Its residual activity is 88%.

**Q.** Which residual activity does the source give for `O=c1c(-c2ccc(F)cc2)c(-c2ccncc2)[nH]n1-c1ccc(Cl)cc1` here?
**A.** Its residual activity is 72%.

Each compound was assayed against Protein kinase C theta type (Homo sapiens) (UniProt Q04759). Details: at 1 µM.
Chain of Protein kinase C theta type (Homo sapiens) (Q04759 whole entry, looked up): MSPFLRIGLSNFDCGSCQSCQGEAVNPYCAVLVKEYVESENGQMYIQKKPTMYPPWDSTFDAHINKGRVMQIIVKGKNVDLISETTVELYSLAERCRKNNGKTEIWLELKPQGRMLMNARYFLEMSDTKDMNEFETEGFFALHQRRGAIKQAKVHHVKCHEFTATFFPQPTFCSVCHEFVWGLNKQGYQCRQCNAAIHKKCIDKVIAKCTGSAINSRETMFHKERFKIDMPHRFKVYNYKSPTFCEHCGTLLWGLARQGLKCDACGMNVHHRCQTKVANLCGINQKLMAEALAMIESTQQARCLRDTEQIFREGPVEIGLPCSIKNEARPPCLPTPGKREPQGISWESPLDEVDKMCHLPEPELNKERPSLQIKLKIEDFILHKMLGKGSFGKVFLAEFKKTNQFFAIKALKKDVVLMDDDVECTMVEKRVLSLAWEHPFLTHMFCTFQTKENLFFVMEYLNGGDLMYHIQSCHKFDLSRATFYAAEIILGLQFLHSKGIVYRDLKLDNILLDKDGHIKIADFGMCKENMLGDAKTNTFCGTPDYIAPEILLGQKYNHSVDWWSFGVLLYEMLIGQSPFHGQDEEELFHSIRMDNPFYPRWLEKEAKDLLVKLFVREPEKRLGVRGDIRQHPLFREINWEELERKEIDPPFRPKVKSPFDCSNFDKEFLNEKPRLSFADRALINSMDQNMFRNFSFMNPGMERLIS

**Q.** Which residual activity does the source give for `O=C(c1cc2cc(O)ccc2[nH]1)c1cc2cc(O)ccc2[nH]1` here?
**A.** Its residual activity is 83%.

**Q.** How did the residual activity turn out when `O=C1Nc2ccccc2/C1=C\c1c(Cl)[nH]c2ccccc12` was run?
**A.** The residual activity was 81%.

**Q.** Which residual activity does the source give for `Nc1nc(Nc2ccc(S(N)(=O)=O)cc2)nn1C(=O)c1c(F)cccc1F` here?
**A.** The residual activity was 30%.

**Q.** How did the residual activity turn out when `O=C1NC(=O)C(c2cn(CCCO)c3ncccc23)=C1c1cnccn1` was run?
**A.** Its residual activity is 97%.

**Q.** For `CCCCc1c(-c2ccc(OC)cc2)[nH]c2nccnc12`, which residual activity is on record?
**A.** Its residual activity is 90%.

**Q.** `c1ccc(-c2cnc(Nc3ccc(OCCN4CCCC4)cc3)s2)cc1` was tested. Which residual activity did it give?
**A.** Its residual activity is 115%.

**Q.** With `CN(C)S(=O)(=O)c1ccc2c(c1)/C(=C/c1cc3c([nH]1)CCCC3)C(=O)N2` as the compound, how does the residual activity read?
**A.** The residual activity was 93%.

**Q.** Which residual activity does the source give for `O=C(NC(NC(=S)Nc1ccc(F)c([N+](=O)[O-])c1)C(Cl)(Cl)Cl)C(c1ccccc1)c1ccccc1` (centres undefined) here?
**A.** Its residual activity is 97%.

**Q.** For `COc1ccc(Cl)cc1NC(=O)Nc1cc(C)nc2ccccc12`, which residual activity is on record?
**A.** The residual activity was 89%.

**Q.** With `O=C(CCCc1ccc(-c2ccccc2F)cc1)Nc1ccc(O)cc1` as the compound, how does the residual activity read?
**A.** Its residual activity is 100%.

**Q.** Which residual activity does the source give for `Oc1cccc(-c2nc(N3CCOCC3)c3oc4ncccc4c3n2)c1` here?
**A.** The residual activity was 84%.

**Q.** For `Cc1cc(C)c(/C=C2\C(=O)Nc3ccccc32)[nH]1`, which residual activity is on record?
**A.** The residual activity was 103%.

**Q.** For `N#C/C(=C1/Nc2ccccc2S1)c1ccnc(NCCc2cccnc2)n1`, which residual activity is on record?
**A.** Its residual activity is 95%.

Each compound was assayed against Protein kinase C theta type (Homo sapiens) (UniProt Q04759). Details: at 10 µM.

**Q.** `O=C(c1cc2cc(O)ccc2[nH]1)c1cc2cc(O)ccc2[nH]1` was tested. Which residual activity did it give?
**A.** The residual activity was 67%.

**Q.** Which residual activity does the source give for `O=C1Nc2ccccc2/C1=C\c1c(Cl)[nH]c2ccccc12` here?
**A.** The residual activity was 71%.

**Q.** How did the residual activity turn out when `Nc1nc(Nc2ccc(S(N)(=O)=O)cc2)nn1C(=O)c1c(F)cccc1F` was run?
**A.** Its residual activity is 20%.

**Q.** Which residual activity does the source give for `O=C1NC(=O)C(c2cn(CCCO)c3ncccc23)=C1c1cnccn1` here?
**A.** The residual activity was 77%.

**Q.** `CCCCc1c(-c2ccc(OC)cc2)[nH]c2nccnc12` was tested. Which residual activity did it give?
**A.** Its residual activity is 83%.

**Q.** `c1ccc(-c2cnc(Nc3ccc(OCCN4CCCC4)cc3)s2)cc1` was tested. Which residual activity did it give?
**A.** The residual activity was 102%.

**Q.** For `CN(C)S(=O)(=O)c1ccc2c(c1)/C(=C/c1cc3c([nH]1)CCCC3)C(=O)N2`, which residual activity is on record?
**A.** The residual activity was 72%.

**Q.** `O=C(NC(NC(=S)Nc1ccc(F)c([N+](=O)[O-])c1)C(Cl)(Cl)Cl)C(c1ccccc1)c1ccccc1` (centres undefined) was tested. Which residual activity did it give?
**A.** The residual activity was 104%.

**Q.** `COc1ccc(Cl)cc1NC(=O)Nc1cc(C)nc2ccccc12` was tested. Which residual activity did it give?
**A.** The residual activity was 92%.

**Q.** `O=c1c(-c2ccc(F)cc2)c(-c2ccncc2)[nH]n1-c1ccc(Cl)cc1` was tested. Which residual activity did it give?
**A.** Its residual activity is 71%.

**Q.** With `O=C(CCCc1ccc(-c2ccccc2F)cc1)Nc1ccc(O)cc1` as the compound, how does the residual activity read?
**A.** Its residual activity is 105%.

**Q.** With `Oc1cccc(-c2nc(N3CCOCC3)c3oc4ncccc4c3n2)c1` as the compound, how does the residual activity read?
**A.** The residual activity was 86%.

**Q.** For `N#C/C(=C1/Nc2ccccc2S1)c1ccnc(NCCc2cccnc2)n1`, which residual activity is on record?
**A.** Its residual activity is 72%.

The compounds below were run against T1, Protein kinase C iota type (Homo sapiens) (UniProt P41743). Details: at 1 µM.
T1 sequence (whole entry): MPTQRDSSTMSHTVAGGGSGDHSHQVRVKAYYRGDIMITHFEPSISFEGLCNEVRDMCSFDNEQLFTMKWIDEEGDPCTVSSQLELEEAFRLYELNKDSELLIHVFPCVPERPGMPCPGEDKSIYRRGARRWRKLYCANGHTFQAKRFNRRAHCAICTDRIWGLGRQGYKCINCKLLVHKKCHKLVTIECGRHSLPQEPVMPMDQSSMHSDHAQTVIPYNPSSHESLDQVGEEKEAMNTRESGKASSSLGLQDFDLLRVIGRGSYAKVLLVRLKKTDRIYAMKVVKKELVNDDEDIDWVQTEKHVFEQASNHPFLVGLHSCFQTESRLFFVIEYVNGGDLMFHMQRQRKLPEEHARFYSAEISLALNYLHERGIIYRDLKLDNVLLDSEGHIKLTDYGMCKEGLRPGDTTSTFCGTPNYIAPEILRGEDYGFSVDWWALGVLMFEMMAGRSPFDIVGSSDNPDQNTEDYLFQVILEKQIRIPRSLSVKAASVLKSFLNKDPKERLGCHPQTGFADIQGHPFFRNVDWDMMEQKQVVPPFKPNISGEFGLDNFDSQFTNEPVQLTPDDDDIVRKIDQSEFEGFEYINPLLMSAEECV

**Q.** For `COc1ccc(CNC(=O)Nc2ncc([N+](=O)[O-])s2)cc1`, which residual activity is on record?
**A.** The residual activity was 110% (inactive).

**Q.** How did the residual activity turn out when `CC(C)N(CCC(=O)c1ccc2ccccc2c1)Cc1ccccc1` was run?
**A.** Its residual activity is 77% (inactive).

**Q.** Which residual activity does the source give for `Nc1nc(Nc2ccc(S(N)(=O)=O)cc2)nn1C(=O)c1c(F)cccc1F` here?
**A.** The residual activity was 109% (inactive).

**Q.** Which residual activity does the source give for `NC(=O)c1cccc(-c2cc(Nc3ccc(OC(F)(F)F)cc3)ncn2)c1` here?
**A.** The residual activity was 92% (inactive).

**Q.** Which residual activity does the source give for `COc1ccc(-c2cnc3c(-c4ccsc4)cnn3c2)cc1` here?
**A.** The residual activity was 81% (inactive).

**Q.** Which residual activity does the source give for `CCCCc1c(-c2ccc(OC)cc2)[nH]c2nccnc12` here?
**A.** Its residual activity is 112% (inactive).

**Q.** With `CN(C)S(=O)(=O)c1ccc2c(c1)/C(=C/c1cc3c([nH]1)CCCC3)C(=O)N2` as the compound, how does the residual activity read?
**A.** Its residual activity is 99% (inactive).

**Q.** How did the residual activity turn out when `COc1ccc(Cl)cc1NC(=O)Nc1cc(C)nc2ccccc12` was run?
**A.** The residual activity was 88% (inactive).

**Q.** How did the residual activity turn out when `Oc1cccc(-c2nc(N3CCOCC3)c3oc4ncccc4c3n2)c1` was run?
**A.** Its residual activity is 89% (inactive).
